# Laboratory results published in PubChem BioAssay AID1851 (National Center for Advancing Translational Sciences (NCATS), 2009).
# In all, about 16,000 compounds went through this assay and about 5,100 (32%) were called active. Roughly 25% stayed inconclusive and do not appear here. The call rests on the fitted dose curve; in most records, active means well fitted curve in the direction sought with a large enough effect; inconclusive means small, poorly fitted or top-dose-only effect, or effect the other way; inactive means no such curve, though single readings can be large or run the other way. This is one part of the list. Where a structure was tested more than once in an assay, its records may differ in their call.
# Molecular target: Cytochrome P450 3A4 (Homo sapiens) (UniProt P08684)
# Sequence (P08684 whole entry, looked up): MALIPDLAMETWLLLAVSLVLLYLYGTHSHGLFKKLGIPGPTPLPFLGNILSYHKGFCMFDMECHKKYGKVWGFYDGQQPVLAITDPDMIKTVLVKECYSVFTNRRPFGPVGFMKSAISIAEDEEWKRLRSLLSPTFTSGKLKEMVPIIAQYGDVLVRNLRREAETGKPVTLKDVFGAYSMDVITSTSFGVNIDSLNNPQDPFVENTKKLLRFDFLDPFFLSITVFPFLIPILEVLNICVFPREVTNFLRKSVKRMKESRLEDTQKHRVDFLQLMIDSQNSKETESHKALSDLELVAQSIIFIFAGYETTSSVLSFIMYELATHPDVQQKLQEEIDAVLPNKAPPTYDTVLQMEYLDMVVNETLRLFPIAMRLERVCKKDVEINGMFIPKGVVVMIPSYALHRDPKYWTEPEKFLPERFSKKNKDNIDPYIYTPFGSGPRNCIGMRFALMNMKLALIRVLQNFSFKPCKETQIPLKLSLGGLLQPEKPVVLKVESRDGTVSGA
# Test: Cytochrome panel assay with activity outcomes
# Details: recombinant CYP, pro-luciferin dealkylation, luminescence, p450-cyp3a4; series mostly up to 57.1 µM; activity, negative = inhibition: at the top concentration
# On the % scale 0 is the no-effect control and ±100 the full control effect.
Compound,"activity, negative = inhibition",AC50
CCN(CCCl)Cc1ccccc1Br,-11.1% (inactive),
CCCc1cc2c(n1CCO)C(C)C1CN(C(=O)c3ccccc3)C(C)(C(=O)OC)C21 (stereo not given),,10 µM (active)
C[C@@]12CC[C@H](O)C[C@@H]1CC[C@@H]1[C@@H]2CC[C@@]2(C)[C@@H](C3=CC(=O)OC3)[C@H](O)C[C@]12O,-21.4% [at 11.4 µM] (inactive),
CC[C@@]1(O)C(=O)OCc2c1cc1n(c2=O)Cc2cc3ccccc3nc2-1,,6.31 µM (active) and inactive
O=C(c1ccc(-c2nnc(Nc3ccccc3)c3ccccc23)cc1)N1C[C@H]2C[C@H](C1)c1cccc(=O)n1C2,,31.6 µM (active)
O=C1NC(=S)NC(=O)C1=Cc1cccc2cc3ccccc3cc12,-17.5% [at 11.4 µM] (inactive),
CCCCc1ccc(C(=O)O)nc1,-1.67% [at 25.6 µM] (inactive),
NCCCNCCSP(=O)(O)O,5.35% (inactive),
Cc1[nH]c2ccc(O)cc2c1CCN,-14.9% (inactive),
CSCC[C@@H](N)P(C)(=O)O,-8.04% [at 11.4 µM] (inactive),
COc1cccc(-n2c(O)c(C=NCCN3CCOCC3)c(=O)[nH]c2=O)c1,-18.9% (inactive),
CCOCCN1CCC(OC(C)=O)C(C)C1 (stereo not given),-5.63% (inactive),
O=C(NCP(=O)(O)O)c1cccnc1,-14.3% [at 11.4 µM] (inactive),
O=C(Nc1cccc2ccccc12)c1nn(C23CC4CC(CC(C4)C2)C3)cc1Br,-0.237% (inactive),
C[C@H]1CN(C2CCC(C#N)(c3ccc(F)cc3)CC2)CC[C@@]1(C(=O)O)c1ccccc1 (stereo not given in full),0.78% [at 25.6 µM] (inactive),
Cc1ccc(C2(c3ccc(C)c(O)c3C)CCN(C)CC2)c(C)c1O,-1.39% [at 11.4 µM] (inactive),
CCNC[C@H](O)c1cccc(O)c1,-7.75% [at 25.6 µM] (inactive),
O=c1[nH]c(=O)n(CCC2=CCCCC2)c(O)c1C=Nc1cccc(F)c1,4.91% (inactive),
O=C(Oc1ccccc1)N1CCC2(CCCN(Cc3nccs3)C2)CC1,,12.6 µM (active)
Cc1c2cc[n+](CCN3CCCCC3)cc2c(C)c2c1[nH]c1ccc(O)cc12,-14.8% [at 11.4 µM] (inactive),
Oc1ccc2c3c1O[C@H]1c4c(c5ccccc5n4Cc4ccccc4)C[C@]4(O)[C@H](C2)N(CC2CC2)CC[C@@]314,,10 µM (active)
O=C(c1cc(=O)[nH]c2ccc(Br)cc12)N1CCC2(CC1)OCCO2,-17.8% (inactive),
O=C(O)[C@H]1C[C@@H]1[C@H](NP(=O)(c1ccccc1)c1ccccc1)c1ccccc1,-25.2% (inactive),

Compound,"activity, negative = inhibition",AC50
N[C@@]1(C(=O)O)CC[C@H](C(=O)O)C1,inactive,
CN(C)CCCNc1c2c(nc3ccc(Cl)cc13)CCCC2,0.971% [at 11.4 µM] (inactive),
CN1[C@@H](C[C@@H](O)c2ccccc2)CCC[C@@H]1C[C@H](O)c1ccccc1,20.8% [at 25.6 µM] (inactive),
CN1CCN(c2ncc3ncc(=O)n(C)c3n2)CC1,0.0574% (inactive),
CN1C2C=C3C(C#N)=C(N)C(C#N)(C#N)[C@H](c4c(F)cccc4F)[C@H]3C1CC2 (stereo not given in full),,4.47 µM (active)
Cc1c(C(=O)c2ccc3ccccc3c2)c2cccc3c2n1[C@H](CN1CCOCC1)CO3,,7.94 µM (active)
CN1CCc2cc(O)cc3c2[C@H]1Cc1ccc(O)c(O)c1-3,-24% (inactive),
O=C(O)/C=C(\CC(=O)O)C(=O)O,-2.52% [at 11.4 µM] (inactive),
CCC1(C)CC(=O)NC(=O)C1,-6.38% [at 25.6 µM] (inactive),
COc1cc(OC)c(/C=C2/C(=O)Nc3ccccc32)c(OC)c1,,2.51 µM (active)
CC[N+](CC)(CCNC(=O)C(=O)NCC[N+](CC)(CC)Cc1ccccc1Cl)Cc1ccccc1Cl,-14.7% (inactive),
O=S(=O)(c1ccccc1)N1CCCCC1c1cccnc1 (stereo not given),,2.24 µM (active)
CC[C@H](C(=O)[C@H](C)[C@H](O)[C@H](C)CCc1ccc(C)c(O)c1C(=O)O)[C@H]1O[C@](CC)([C@@H]2CC[C@@](O)(CC)[C@H](C)O2)C[C@H]1C,,7.94 µM (active)
COC1=C(C)C(=O)c2c(c(COC(N)=O)c3n2C[C@@H]2[C@@H]3N2C)C1=O (stereo not given in full),-20.6% [at 11.4 µM] (inactive),
Cn1c(=O)c2[nH]cnc2n(C)c1=O,1.14% [at 25.6 µM] (inactive),
O=C(CCCN1CCC(n2c(=O)[nH]c3ccccc32)CC1)c1ccc(F)cc1,-10.2% [at 25.6 µM] (inactive),
Cc1noc(C)c1C(=O)N1CCC2(CCCN(CC(C)C)C2)CC1,-15.7% (inactive),
c1ccc(CN2CCCC3(CCNCC3)C2)cc1,-19.6% (inactive),
O=[As](O)(O)c1ccc(NCc2ccccc2)cc1,-8.35% [at 11.4 µM] (inactive),
O=C1CC[C@]2(O)[C@H]3Cc4ccc(O)c5c4[C@@]2(CCN3CC2CC2)[C@@H]1O5,-5.91% [at 25.6 µM] (inactive),
C=C(C)c1ccccc1 (tested in a mixture with another compound),-22.2% [at 11.4 µM] (inactive),
CC(C)CN1CC[C@@]2(CCCN(C(=O)Oc3ccccc3)C2)C1,,12.6 µM (active)
c1ccc(CN2CCC3(CCNCC3)CC2)cc1,-7.57% (inactive),

Compound,"activity, negative = inhibition",AC50
N[C@@H](CSC1c2ccccc2-c2ccccc21)C(=O)O,-17.3% [at 11.4 µM] (inactive),
O=C(O)CCCC[C@H]1SC[C@H]2NC(=O)N[C@@H]21,0.249% [at 25.6 µM] (inactive),
CC[C@@H](CO)NC(=O)[C@H]1C=C2c3cccc4c3c(cn4C)C[C@H]2N(C)C1,-23.2% (inactive),
NCCP(=O)(O)O,-6.9% [at 11.4 µM] (inactive),
CCN=C=NCCCN(C)C,0.783% [at 11.4 µM] (inactive),
CCN1C[C@@]2(COC)CC[C@H](O)[C@@]34[C@@H]2C[C@@H]([C@@H]13)[C@]1(O)C[C@@H](OC)C2C[C@H]4[C@H]1[C@H]2OC(C)=O,2.48% [at 25.6 µM] (inactive),
CC(=O)NCCc1c[nH]c2ccccc12,-21.8% (inactive),
CCNC(=O)[C@@H]1O[C@@H](n2cnc3c(N)ncnc32)[C@H](O)[C@H]1O,4.5% (inactive),
CCCCCCN=Cc1c(O)n(C)c(=O)n(C)c1=O,16.4% [at 2.29 µM] (inactive),
Cc1o[nH]c(=O)c1C[C@@H](N)C(=O)O,-12.3% (inactive),
CC(C)c1ccc2c(c1)c(SC(C)(C)C)c(CC(C)(C)C(=O)O)n2Cc1ccc(Cl)cc1,,20 µM (active)
C[C@@H]1O[C@H](O[C@@H]2C[C@@H](O)[C@]3(CO)[C@H]4[C@H](O)C[C@]5(C)[C@@H](C6=CC(=O)OC6)CC[C@@]5(O)[C@@H]4CC[C@]3(O)C2)[C@@H](O)[C@H](O)[C@H]1O,-7.96% (inactive),
CN1[C@@H]2CC[C@H]1CC(OC(=O)c1cc(Cl)cc(Cl)c1)C2 (stereo not given in full),-16.8% (inactive),
CNC(=O)Oc1ccc2c(c1)[C@@]1(C)CCN(C)[C@@H]1N2C,-8.94% (inactive),
C/C=C(\C)C(=O)O[C@@H]1C(C)=C2[C@H]([C@@H]1OC(=O)CCCCCCC)[C@@](C)(OC(C)=O)C[C@@H](OC(=O)CCC)[C@@]1(O)[C@H]2OC(=O)[C@]1(C)O,,3.98 µM (active)
c1ccc2c(c1)[I+]c1ccccc1-2,,3.16 µM (active)
COc1cc(CCN)c(OC)c(OC)c1,-5.19% [at 11.4 µM] (inactive),
C[C@@H](C(=O)OC1C[C@H]2CC[C@@H](C1)N2C)c1ccc(Br)cc1 (stereo not given in full),-5.24% (inactive),
CNC[C@H](O)c1ccc(O)cc1,-13% [at 25.6 µM] (inactive),
Cc1nc2ccccc2c(=O)n1-n1cnnc1,-13.4% (inactive),
C[C@@H]1[C@H]2C=C[C@@H]1[C@@H](c1c3ccc(=O)c(O)c-3oc3c(O)c(O)ccc13)[C@@H]2C(=O)O,-0.366% [at 11.4 µM] (inactive),
Oc1ccc(-c2nc(-c3ccc(F)cc3)c(-c3ccncc3)[nH]2)cc1,,0.501 µM (active)
O=c1c2ccccc2nc(N2CCCC2)n1-c1ccc(Cl)cc1,,12.6 µM (active)

Compound,"activity, negative = inhibition",AC50
COc1ccc2[nH]cc(CCN)c2c1,-6.61% (inactive),
NC(=NCc1ccc(Cl)cc1)SCCCc1cnc[nH]1,,1.58 µM (active)
NC[C@H](CP(=O)(O)O)c1ccc(Cl)cc1,-3.38% (inactive),
c1ccc2cc(CC3=NCCN3)ccc2c1,2.4% (inactive),
N[C@@H](CCCCP(=O)(O)O)C(=O)O,-5.86% (inactive),
c1ccc2c([C@@H]3CCN(CCN4CCOCC4)C3)c[nH]c2c1,-4.68% [at 11.4 µM] (inactive),
Cc1cc(OC(=O)CCCNC(=O)OC(C)(C)C)c2c3c(c(=O)oc2c1)CCC3,4.44% [at 2.29 µM] (inactive),
O=C(O)[C@H]1[C@H](C(=O)O)[C@H]2CC[C@@H]1O2,-5.34% (inactive),
O=P(c1ccccc1)(c1ccccc1)N1CC2(CC2)CC(O)(c2ccccc2)C1 (stereo not given),1.88% (inactive),
O=c1[nH]cnc2[nH]cc(CN3CCCCC3)c12,-10.7% [at 11.4 µM] (inactive),
O=[As](O)(O)c1ccc2nc3cc([As](=O)(O)O)ccc3nc2c1,5.92% [at 11.4 µM] (inactive),
O=c1c2ccccc2c2ccccc2c(=O)n1-c1cc2c3ccccc3ccc2c2ccccc12,-20.6% [at 11.4 µM] (inactive),
NC(=NCCc1ccc(I)cc1)SCCCc1cnc[nH]1,,0.794 µM (active)
CNC(C)(C)Cc1ccccc1,-9.59% [at 25.6 µM] (inactive),
CC(C)CN1CCC2(CC1)CCN(S(C)(=O)=O)CC2,-10.9% (inactive),
Cn1c(O)c(C(=N)COc2ccccc2)c(=O)n(C)c1=O,-18.1% (inactive),
COc1ccc(C[C@@H](N)c2ccc(OC)cc2)cc1,-30.1% [at 11.4 µM] (inactive),
CN1C(=O)C(=Cc2ccc(N3CCCCC3)o2)C(=O)N(C)C1=S,12.5% (inactive),
O=c1[nH]oc2c1CCNC2,inactive,
CCCN(C/C=C\I)[C@@H]1CCc2ccc(O)cc2C1,-19.2% (inactive),
O=C(Cn1ncc2ccsc2c1=O)N1CCC2(CC1)OCCO2,-18.2% (inactive),
